Source: PubChem BioAssay
BAZ2B block: blocks human BAZ2B; Q9UIF8; AlphaScreen BAZ2B-H3K14Ac peptide displacement; Potency, µM (series often up to 114 µM), inactives show at the highest dose activity change, negative = inhibition, most hits filed as inhibitors; 360,000 compounds, 4.4% hits; note: % is set by controls: 0 for no effect and ±100 for the full control effect; nearly all actives have a fitted effect of over 60% in size
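In this displacement format the biotinylated H3(5-23) peptide acetylated at Lys14 serves as ligand at 50 nM, with BAZ2B at 50 nM in PBS pH 7.4 containing 0.01% Tween-20. Donor and acceptor beads are 10 ug/mL final.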
Sfp inh: Sfp phosphopantetheinyl transferase inhibition; Q9F4F7; Biochemical Sfp PPTase activity, qHTS; Potency, µM, for inactives: largest response in the series, negative = inhibition, actives largely listed as inhibitors; 310,000 compounds, 3.5% hits;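 note: the enzyme is Sfp with the accession as filed and its product quenches rhodamine fluorescence; 0% = enzyme reaction without inhibitor and -100% = no enzyme wells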
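Buffer: 50 mM Hepes-Na pH 7.6, 10 mM MgCl2, 0.01% Nonidet P-40, 0.01% BSA. Enzyme 15 nM, pre-exposed to compound 15 min; substrates then added and fluorescence change tracked over 30 min.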
HP1b chromo inh: inhibitors of HP1-beta chromodomain binding to methylated histone tails; AlphaScreen HP1-beta / biotin-H3K9me3 peptide binding; P83916; 390,000 compounds, 0.56% hits; Potency, µM (series often up to 114 µM), for the others: top-dose activity change, negative = inhibition, most hits filed as inhibitors; note: nearly all actives have a fitted effect of over 70% in size
Target sequence (P83916 whole entry, looked up): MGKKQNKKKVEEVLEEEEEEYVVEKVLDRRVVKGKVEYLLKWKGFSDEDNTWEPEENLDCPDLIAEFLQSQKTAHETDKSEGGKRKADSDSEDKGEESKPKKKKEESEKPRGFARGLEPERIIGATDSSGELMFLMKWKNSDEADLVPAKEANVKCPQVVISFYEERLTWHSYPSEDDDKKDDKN
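Compound inhibition of the preformed complex between 50 nM HP1-beta and 50 nM biotinylated H3K9me3 peptide was read by AlphaScreen. Buffer was PBS pH 7.4 with 0.01% Tween-20. Incubations ran 30 min at room temperature, with 10 ug/mL donor/acceptor beads.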
JMJD2A Tudor: inhibitors of human JMJD2A Tudor domain; AlphaScreen JMJD2A-Tudor / H3K4me3 peptide binding; Potency, µM (series often up to 114 µM), without a hit: top-dose activity change, negative = inhibition, most hits filed as inhibitors; 390,000 compounds, 4.4% hits; note: % is set by controls: 0 for no effect and ±100 for the full control effect; nearly all actives have a fitted effect of over 50% in size
L3MBTL1 block: blocks human L3MBTL1; Potency, µM (doses to about 57.1 µM), for the others: top-dose activity, negative = inhibition, actives largely listed as inhibitors; AlphaScreen L3MBTL1–H3K9me1 peptide binding; 230,000 compounds, 0.66% hits; AID 485360; note: % is set by controls: 0 for no effect and ±100 for the full control effect; nearly all actives have a fitted effect of over 60% in size
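Read-out is AlphaScreen signal from streptavidin donor and nickel chelate acceptor beads (10 ug/mL final each) bridging L3MBTL1 (50 nM) and biotinylated K9-monomethylated H3(1-15) peptide (75 nM), after 30 min compound exposure at room temperature.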
G9a inh: blocks human histone lysine methyltransferase G9a; AID 504332; Q96KQ7; 350,000 compounds, 8.8% hits; G9a H3K9 monomethylation, AlphaScreen, 2 h; Potency, µM (top dose mostly 102 µM), for inactives: at the highest dose activity, negative = inhibition, actives largely listed as inhibitors; note: % is set by controls: 0 for no effect and ±100 for the full control effect; nearly all actives have a fitted effect of over 75% in size
Target sequence (Q96KQ7 913-1193 limits assumed): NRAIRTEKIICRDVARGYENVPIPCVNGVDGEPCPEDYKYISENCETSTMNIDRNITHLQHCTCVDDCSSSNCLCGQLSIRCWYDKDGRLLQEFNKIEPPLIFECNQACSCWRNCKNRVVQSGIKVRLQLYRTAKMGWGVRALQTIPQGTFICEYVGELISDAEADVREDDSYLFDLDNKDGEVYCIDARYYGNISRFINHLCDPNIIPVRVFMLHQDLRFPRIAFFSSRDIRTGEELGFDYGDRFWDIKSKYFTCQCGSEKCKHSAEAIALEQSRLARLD
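Quantitative HTS format: methyltransferase activity on a biotin-tagged H3K9 peptide is measured by AlphaScreen, using a rabbit anti-monomethyl-H3K9 antibody with streptavidin donor and anti-IgG acceptor beads. Final levels are 20 nM enzyme, 500 nM peptide, 20 uM SAM; 2 h RT.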
Active calls of the source: *; ? = inconclusive; . = no result given; [ ] = dose if it differs, or a comment. A selection: hits, their analogues and other compounds. The true share with any hit is near 12%. Calls come from the whole dose curve; as a rule, active = well fitted curve in the direction sought with a large enough effect; inconclusive = small, poorly fitted or top-dose-only effect, or another doubt; inactive = no such curve, though single readings can be large; an effect the other way counts as inactive or inconclusive. Potency is the fitted concentration of half-maximal effect.

SMILES	BAZ2B block	Sfp inh	HP1b chromo inh	JMJD2A Tudor	L3MBTL1 block	G9a inh
COCCN(CCOC)Cc1c(O)ccc2c1O/C(=C\c1ccco1)C2=O	70.8µM*	39.8µM*	-23.8%	-22.6%	.	4.47µM*
Nc1cccc(S(=O)(=O)N2CCOCC2)c1	.	.	27.1%	-14.9%	.	.
CC(C)(C)c1ccc(CSc2nnc(-c3ccccn3)n2Cc2ccco2)cc1	?	31.6µM*	21.3%	-23.3%	.	-5.0%[12.7 µM]
O=S(=O)(c1ccc(F)cc1)c1nc(-c2ccco2)oc1Nc1ccc(F)cc1	?	-1.9%	6.7%	-28.1%	-12.4%	50.1µM*
O=C(/C=C/c1ccco1)Oc1cccc2cccnc12	44.7µM*	-21.8%	7.3%	?	-16.1%	.
C=CCn1c(SCC(=O)Nc2sccc2C(N)=O)nc2ccc(Cl)cc2c1=O	-6.5%	44.7µM*	29.6%	-20.2%	-9.7%	?
CCCN1CCC(=NNC(=O)c2ccc(Br)o2)CC1	-1.9%[57.1 µM]	22.2%	22.3%	-22.5%	-3.5%	-6.1%
O=C(Nc1nnc(-c2cccs2)o1)C1CC1	?	?	27.2%	50.1µM*	2.0%	50.1µM*
COc1ccc(OCC(O)CN2CCCCCC2)cc1 (stereo not given)	50.1µM*	-12.6%	?	3.98µM*	-0.9%	8.91µM*
COc1ccc(N2CCN(C(=O)CN3CCN(C(c4ccccc4)c4ccccc4)CC3)CC2)cc1	50.1µM*	3.9%	-72.7%	25.1µM*	-13.1%	?
COc1ccc(N2CCN(C(=O)CCc3ccccc3OC)CC2)cc1	?	8.6%	-7.4%	?	.	79.4µM*
CCOC(=O)C1CCCN(C(=O)c2ccc(C)c(NC(=O)C3=C(C)OCCS3)c2)C1 (stereo not given)	-21.3%	11.1%	30.3%	-17.6%	.	42.9%
O=C(Nc1nc2n(n1)C(c1ccc(F)cc1)C=C(c1ccc(Cl)cc1)N2)c1ccc([N+](=O)[O-])cc1 (stereo not given)	-1.7%	.	5.1%	-16.2%	.	-32.0%[59 µM]
O=C1C(Cl)=C(NCC2CCCO2)C(=O)N1c1ccccc1 (stereo not given)	-5.9%	-8.6%	42.3%	9.0%	9.8%	?
OCCN1CCN(C(c2cccs2)c2ccc3cccnc3c2O)CC1 (stereo not given)	20µM*	15.8µM*	.	.	-2.5%	?
OCCN(Cc1ccccc1)CC(O)COc1ccc(-c2ccccc2)cc1 (stereo not given)	?	50.1µM*	45.2%	-34.4%	-7.3%	-7.9%[12.7 µM]
COc1cc(/C=N/NC(=O)c2cccc([N+](=O)[O-])c2)cc(OC)c1O	2.3%	-13.2%	37.9%	-7.5%	.	?
CSc1ccccc1-c1n[nH]c(=S)o1	-10.1%	-21.2%	-3.0%	?	-8.6%	6.31µM*
Cc1ccc(NC(=O)c2cc(S(=O)(=O)NC3CCCCC3)ccc2F)cc1Cl	-26.8%	.	15.3%	-20.2%	.	-22.1%[59 µM]
COc1ccccc1C(=O)N/C(=C\c1ccccc1)C(=O)NC(C)C(=O)O (stereo not given)	-3.0%	17.8%	34.9%	-8.5%	5.6%	-3.9%
Cn1cccc1/C=C1\CCc2ccccc2C1=O	39.8µM*	3.6%	?	44.7µM*	.	?
Cc1cc(OCCOc2cccc3cccnc23)cc(C)c1Cl	9.1%	?	26.6%	-8.7%	.	5.3%[12.7 µM]
COc1ccccc1CN1CC(C(=O)NCCc2ccc(C)o2)CCC1=O (stereo not given)	-14.5%	?	38.2%	-7.6%	.	?
COc1ccc(CCNc2nc(SCc3ccccc3Cl)nc3ccccc23)cc1OC	-5.4%	.	15.0%	-15.3%	.	3.6%[59 µM]
Cc1cccc(OCc2ccc(-c3nc(C#N)c(N4CCN(c5ccccc5)CC4)o3)o2)c1	-37.8%	.	12.2%	-35.4%	.	-42.4%[59 µM]
COc1cc(/C=C/c2ccc3cccc(O)c3n2)cc(Cl)c1OC	?	50.1µM*	25.7%	-21.9%	.	11.1%
CN(Cc1ccccn1)C(=O)CC1C(=O)NCCN1Cc1cccc(Oc2ccccc2)c1 (stereo not given)	-31.5%	-16.5%	12.0%	-14.6%	-9.2%	44.7µM*
